Measured values taken from PubChem BioAssay.
The source made the active and inactive calls. Unless noted, no rule for the calls is given here.

Experiments:
[1] = Plasmodium falciparum growth inhibition, primary screen, strain 3D7, DAPI fluorescence, 100 nL (AID 1184);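 also: parasites grown inside human red blood cells in medium with human serum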; settings: P. falciparum 3D7 growth, 3 d, higher = more signal
[2] = target: Homeobox protein Hox-A13 (Mus musculus) (UniProt Q62424); assay: inhibitors of HoxA13-DNA binding, primary screen, biochemical, fluorescence polarization, labeled oligonucleotide (AID 1185); settings: 15 min, higher = more signal, called active from +8 up or from −8 down
Homeobox protein Hox-A13 (Mus musculus), sequence (Q62424 whole entry, looked up): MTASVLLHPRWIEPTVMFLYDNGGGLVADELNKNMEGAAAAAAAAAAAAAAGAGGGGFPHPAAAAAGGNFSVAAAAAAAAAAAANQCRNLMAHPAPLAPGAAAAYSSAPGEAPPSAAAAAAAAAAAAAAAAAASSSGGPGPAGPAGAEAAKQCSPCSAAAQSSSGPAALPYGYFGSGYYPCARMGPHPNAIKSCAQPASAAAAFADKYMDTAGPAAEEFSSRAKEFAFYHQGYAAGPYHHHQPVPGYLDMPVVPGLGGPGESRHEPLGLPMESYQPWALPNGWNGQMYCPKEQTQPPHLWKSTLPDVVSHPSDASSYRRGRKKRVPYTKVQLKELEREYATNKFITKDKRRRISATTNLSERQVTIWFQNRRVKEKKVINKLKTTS

[3] = inhibitors of hydroxyurea-induced Chk1 phosphorylation, primary screen, imaging, HeLa, phospho-Chk1 antibody, percent positive cells (AID 1186); settings: hydroxyurea-induced phospho-Chk1 immunofluorescence imaging, higher = more signal
[4] = inhibitors of hydroxyurea-induced Chk1 phosphorylation, primary screen, imaging, HeLa, phospho-Chk1 nuclear intensity (AID 1187); settings: hydroxyurea-induced phospho-Chk1 immunofluorescence imaging, higher = more signal; also: test concentration not given here

SMILES	z-score [1]	z-score [2]	z-score [3]	z-score [4]
CC(C)N1CC=CC23O[C@@H]4/C=C\CCCOC(=O)C4[C@H]2C(=O)N(CCCO)[C@@H]3C1=O (some centres not stated)	-0.723	-4.49 (inactive)	-0.235 (inactive)	0.101 (inactive)
COC(=O)C(CC#Cc1ccc2c(c1)[C@]1(C(=O)N2)[C@H](C(=O)O)[C@H]2C(=O)O[C@H](c3ccccc3)[C@H](c3ccccc3)N2[C@@H]1c1ccc(OCCO)cc1)C(=O)OC	-2.14	-6.34 (inactive)	-0.192 (inactive)	0.124 (inactive)
C[C@@H](OCc1ccccc1)C1NC(=O)[C@@]23C(=O)N[C@@H](Cc4ccccc4)C2[C@H](C)[C@@]2(C)O[C@H]2C3/C=C/C/C=C\CNC(=O)[C@@H]2CCCN2C1=O (some centres not stated)	-2.58	-7.05 (inactive)	0.0938 (inactive)	0.427 (inactive)
C[N+](C)(C)CCCCNC(=O)[C@@H]1C[C@@H]2C(=O)NCC(=O)N2[C@@H]1c1cccc(OCCO)c1	-0.664	-1.4 (inactive)	0.469 (inactive)	1.31 (inactive)
CC(C)(C)OC(=O)CC[C@@]1(C(=O)NCc2ccccc2)N=C(c2ccc(OCCCO)cc2)O[C@@H]1c1ccccc1CN=[N+]=[N-]	-2.72	-0.088 (inactive)	-0.763 (inactive)	-0.84 (inactive)
COC(=O)c1c2oc(c1C(=O)OC)C(=O)N[C@@H](C(C)C)Cn1nncc1C1(CCCCC1)NC(=O)N[C@H](CO)CC2	0.0974	-1.72 (inactive)	-0.259 (inactive)	0.158 (inactive)
CC(C)[Si](C#C[Si](C(C)C)(C(C)C)C(C)C)(O[C@H](C)c1cn([C@H](C)c2ccccc2)nn1)C(C)C	-0.628	-0.0303 (inactive)	-0.0899 (inactive)	0.346 (inactive)
Cc1ccc(S[C@]2(C(=O)NCCN3CCOCC3)CC(=O)N(Cc3cc(C(F)(F)F)cc(C(F)(F)F)c3)[C@@H]2c2ccc(CO)cc2)cc1	-0.578	-1.78 (inactive)	-0.999 (inactive)	-2.03 (inactive)
C=C(/C(=C/C[C@H](OC(C)=O)c1cccc(OCCO)c1)c1cc(C(=O)OC)ccc1OC)C(C)C	-1.79	-4.34 (inactive)	0.209 (inactive)	0.641 (inactive)
C=C(C(=O)CC[C@@H](OC(C)=O)c1ccccc1OCCO)C(C)C	-1.59	-1.92 (inactive)	-0.345 (inactive)	-0.171 (inactive)
CO[C@H]1O[C@H](CO)[C@@H](OC(=O)Nc2ccccc2)[C@H](OC(=O)Nc2ccccc2-c2ccccc2)[C@H]1OC(=O)Nc1ccccc1-c1ccccc1	-1.81	-3.12 (inactive)	-0.796 (inactive)	-0.793 (inactive)
COC(=O)C1=CC(c2ccc(CO)cc2)=CC(c2cccs2)N(C)C=C1C(=O)OC (configuration not stated)	-1.75	-6.41 (inactive)	-0.261 (inactive)	-0.22 (inactive)
C=C(C(=O)CC[C@H](OC(C)=O)c1ccc(CO)o1)C(C)C	-2.1	-2.79 (inactive)	-0.17 (inactive)	-0.428 (inactive)
O=C1N(CCS(=O)(=O)c2ccccc2)Cc2ccccc2[C@@H]2OC(c3ccc(OCCCO)cc3)=N[C@]12Cc1ccccc1	-2.19	2.39 (inactive)	-0.354 (inactive)	0.111 (inactive)
CC(C)C[C@@H]1NC(=O)[C@@]23C(=O)N[C@@H](Cc4ccccc4)C2[C@H](C)[C@@]2(C)O[C@H]2C3/C=C/CC/C=C/CNC(=O)[C@@H](C)NC1=O (some centres not stated)	-2.13	-4.78 (inactive)	-0.0396 (inactive)	0.292 (inactive)
CCCCCN1CC=CC23O[C@@H]4/C=C\CCC(C)OC(=O)C4[C@H]2C(=O)N(CCCO)[C@@H]3C1=O (some centres not stated)	-0.186	-3.86 (inactive)	-0.183 (inactive)	0.0885 (inactive)
C/C=C/[C@@H](CCn1cc(CCO[Si](C(C)C)(C(C)C)C(C)C)nn1)[Si](C)(C)c1ccc(OC)cc1	-0.84	-5.56 (inactive)	-0.233 (inactive)	0.122 (inactive)
CC(CO)N1C(=O)[C@@H]2C3C(=O)OCCC/C=C\[C@H]3OC23C=CCN(Cc2ccccc2)C(=O)[C@@H]13 (some centres not stated)	-0.518	-5.46 (inactive)	-0.6 (inactive)	-0.674 (inactive)
C=CCN1C(=O)[C@@]2(O[C@@H](CCn3cc(CCO)nn3)[C@H]([Si](C)(C)c3ccc(OC)cc3)[C@H]2C)c2cc(N3C(=O)c4cccc5cccc3c45)ccc21	-2.85	-5.26 (inactive)	-1.11 (inactive)	-0.144 (inactive)
CO[C@H]1O[C@H](CO)[C@@H](OC(=O)Nc2ccccc2)[C@H](OC(=O)Nc2ccc3c(c2)OCO3)[C@H]1OC(=O)Nc1ccc2c(c1)OCO2	-2.2	-7.83 (inactive)	-0.935 (inactive)	-0.967 (inactive)
CC(C)C[C@@H]1NC(=O)[C@@H]2C[C@H](C(=O)NCCCCCNC(=O)CS)[C@H](c3cccc(OCCO)c3)N2C1=O	-0.37	-2.89 (inactive)	0.611 (inactive)	0.419 (inactive)
C[N+](C)(C)CCCC[C@@H]1NC(=O)[C@H]2C[C@@H](C(=O)NCCCCCN)[C@@H](c3cccc(OCCO)c3)N2C1=O	-1.09	-2.19 (inactive)	0.287 (inactive)	0.7 (inactive)

SMILES	z-score [1]	z-score [2]	z-score [3]	z-score [4]
COc1ccc([Si](C)(C)[C@@H]2[C@@H](CC(=O)N3CCC[C@H]3CO)O[C@]3(C(=O)N(Cc4ccc(I)cc4)c4ccccc43)[C@H]2C)cc1	-2.17	-2.86 (inactive)	-0.703 (inactive)	-0.413 (inactive)
C=CCC1(CC=C)C[C@H]2CO[C@H](c3ccc(OC)cc3)N2C1=O	-0.682	-0.41 (inactive)	-0.063 (inactive)	0.989 (inactive)
O=C(NCC(F)(F)F)[C@@H]1c2ccccc2C(=O)N(C2Cc3ccccc3C2)[C@H]1c1ccc(CO)cc1	0.824	-1.6 (inactive)	-0.606 (inactive)	-0.842 (inactive)
O=C(NC1CC1)[C@@H]1c2ccccc2C(=O)N(Cc2ccccc2C(F)(F)F)[C@H]1c1ccc(CO)cc1	-0.358	-1.7 (inactive)	-0.14 (inactive)	0.177 (inactive)
CCOC(=O)C[C@H]1[C@H](OC(=O)Cc2ccc3c(c2)OCO3)[C@@H](NC(=O)c2ccc3ccccc3c2)c2cc(OCCCO)ccc2N1C(=O)c1ccc2ccccc2n1	-1.29	-2.66 (inactive)	-0.926 (inactive)	-0.612 (inactive)
Cc1ccc(N2C(=O)c3ccccc3[C@](C)(C(=O)NCC(F)(F)F)[C@@H]2c2ccc(CO)cc2)nc1	-1.36	-1.16 (inactive)	-0.326 (inactive)	-0.277 (inactive)
O=C1O[C@@H](c2ccccc2)[C@@H](c2ccccc2)N2[C@@H](c3ccc(OCCO)cc3)[C@]3(C(=O)Nc4ccc(C#CC5(O)CCCCCC5)cc43)[C@@H](C(=O)NC[C@H](O)c3ccccc3)[C@H]12	-2.21	-1.22 (inactive)	0.0477 (inactive)	0.343 (inactive)
Cc1ccc(S[C@]2(C(=O)NC3CC3)CC(=O)N(Cc3ccccc3C(F)(F)F)[C@@H]2c2ccc(CO)cc2I)cc1	-0.215	-1 (inactive)	0.104 (inactive)	0.576 (inactive)
COc1ccc([Si](C)(C)[C@@H]2[C@@H](CCn3cc(CCO)nn3)O[C@]3(C(=O)N(Cc4ccc(N5C(=O)c6cccc7cccc5c67)cc4)c4ccccc43)[C@H]2C)cc1	-2.41	-1.56 (inactive)	-1.02 (inactive)	-0.956 (inactive)
O=C1O[C@H](c2ccccc2)[C@H](c2ccccc2)N2[C@H]1[C@@H](C(=O)NC[C@H](O)c1ccccc1)[C@]1(C(=O)Nc3ccc(C#CC4(O)CCCCCC4)cc31)[C@H]2c1ccc(O)cc1	0.097	-1.84 (inactive)	0.104 (inactive)	0.572 (inactive)
C=C(/C(=C/C[C@H](OC(=O)c1ccncc1)c1cccc(OCCO)c1)c1cc(C(=O)OC)ccc1OC)C(C)C	-2.77	-2.91 (inactive)	-1.09 (inactive)	-1.36 (inactive)
COCCOC(=O)N1C(=O)[C@@]2(c3cc(C#CCNC(N)=O)ccc31)[C@H](C(=O)NC[C@H](O)c1ccccc1)[C@H]1C(=O)O[C@H](c3ccccc3)[C@H](c3ccccc3)N1[C@@H]2c1ccc(O)cc1	0.418	-2.4 (inactive)	-0.134 (inactive)	-0.595 (inactive)
[N-]=[N+]=NCc1ccccc1C[C@]1(C(=O)NCc2ccccc2)N=C(c2ccc(OCCCO)cc2)O[C@H]1c1ccccc1	-2.32	1.43 (inactive)	-0.901 (inactive)	-0.877 (inactive)
Cc1ccc(S[C@]2(C(=O)NCC(C)C)CC(=O)N(C(C)C)[C@@H]2c2ccc(CO)cc2)cc1	-1.79	1.8 (inactive)	-0.273 (inactive)	-0.0385 (inactive)
CC(C)(C)OC(=O)CC[C@@]1(C(=O)N2CCOCC2)N=C(c2ccc(OCCCO)cc2)O[C@@H]1c1ccccc1	-1.19	-4.03 (inactive)	-0.31 (inactive)	-0.323 (inactive)
C=CCNC(=O)[C@H]1[C@@H]2C(=O)O[C@@H](c3ccccc3)[C@@H](c3ccccc3)N2[C@@H](c2ccccc2OCCO)[C@]12C(=O)N(C(=O)OCCOC)c1ccc(C#CCCO)cc12	-2.16	-1.2 (inactive)	0.051 (inactive)	-0.0745 (inactive)
O=C(NCc1ccccc1)[C@@H]1c2ccccc2C(=O)N(Cc2ccccc2Cl)[C@H]1c1ccc(CO)cc1	0.187	-0.497 (inactive)	-0.0434 (inactive)	0.206 (inactive)
C=CCN1C(=O)[C@@]2(O[C@@H](CCO)[C@H]([Si](C)(C)c3ccc(OC)cc3)[C@H]2C)c2cc(N3C(=O)c4cccc5cccc3c45)ccc21	-2.57	-2.8 (inactive)	-1.22 (inactive)	-0.751 (inactive)
CCN(CC)c1ccc(N2CC=CC34O[C@@H]5C=CCOC(=O)[C@@H]5[C@H]3C(=O)N(C(CO)C(C)C)[C@@H]4C2=O)cc1 (some centres not stated)	-0.45	-3.03 (inactive)	-0.623 (inactive)	0.286 (inactive)
C#CCN1C(C(=O)OCC)OC[C@H]1c1ccccc1 (some centres not stated)	-1.53	0.387 (inactive)	-0.285 (inactive)	0.0032 (inactive)
COCCCN1C(=O)[C@@]2(Cc3ccccc31)c1ccccc1C(=O)N(Cc1ccccc1Cl)[C@H]2c1ccc(CO)cc1	-0.7	-0.759 (inactive)	-0.83 (inactive)	-0.981 (inactive)
